The text below walks through data of PubChem BioAssay AID1490 (National Center for Advancing Translational Sciences (NCATS), 2009).

Several values for one entry are separate records, joined by “and”; a condition that tells them apart may be missing. Equal values may be shown once. The campaign covered roughly 310,000 compounds. About 11,000 (3.5%) were called active. Inconclusive results (about 4%) are left out. The call rests on the fitted dose curve; in most records, active means well fitted inhibition curve with a large enough effect; inconclusive means small, poorly fitted or top-dose-only effect, or another doubt; inactive means no such curve, though single readings can be large or run the other way. The sample as a whole holds a higher share of actives than the screen did.
Potency means the concentration at half of the fitted maximal effect.

The target in this test is 4'-phosphopantetheinyl transferase ffp (Bacillus subtilis) (UniProt Q9F4F7). The test is described as follows: qHTS Assay for Inhibitors of Bacillus subtilis Sfp phosphopantetheinyl transferase (PPTase).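 Further: the enzyme is Sfp with the accession as filed and its product quenches rhodamine fluorescence.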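 On largest response in the series, negative = inhibition: 0% = enzyme reaction without inhibitor and -100% = no enzyme wells.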 Particulars: Biochemical Sfp PPTase activity. In a few lines: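 Buffer: 50 mM Hepes-Na pH 7.6, 10 mM MgCl2, 0.01% Nonidet P-40, 0.01% BSA. Enzyme 15 nM, pre-exposed to compound 15 min; substrates then added and fluorescence change tracked over 30 min.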
(qHTS replaces the single test concentration by a dilution series.)
On to `COc1cc(CN2CCCN(C)CC2)c([N+](=O)[O-])cc1OC`, for which the largest response in the series, negative = inhibition was 5.29% (inactive). For `CCC(C)NCC(=O)Nc1ccc([N+](=O)[O-])cc1C(=O)Nc1ccccc1F` (stereo unspecified), the largest response in the series, negative = inhibition is 8.61% (inactive). Turning to `CCN1CCN(CCNC(=O)c2ccc(/C=C3/Sc4ccccc4N(Cc4cccc(C)c4)C3=O)cc2)CC1`, the Potency is 39.8 µM (active).

For `Cc1nc(-c2ccc(Cl)cc2)sc1C(=O)NN`, the largest response in the series, negative = inhibition was 5.7% (inactive). Take `CC(=O)c1ccc(NC(=O)Nc2ccc([N+](=O)[O-])cc2C)cc1`: the largest response in the series, negative = inhibition is 10.3% (inactive). `CC(C)C[C@@H](CC(=O)N[C@@H](CCC(=O)O)CC(=O)O)NC(=O)[C@@H]1CCCC[C@H]1NC(=O)C[C@@H](NC(=O)C[C@H](Cc1c[nH]c2ccccc12)NC(=O)[C@@H]1CCCC[C@H]1N)C(C)C`: the largest response in the series, negative = inhibition is -18.7% (inactive).

For `CC(=O)c1c(C)[nH]c(C(=O)Nc2cc(S(=O)(=O)N(C)C)ccc2C)c1C`, the Potency is 79.4 µM (active). Regarding `CN(C)C(=O)Cn1c(=O)n(S(=O)(=O)c2ccccc2)c2ccccc21`, the largest response in the series, negative = inhibition was -0.847% (inactive). Turning to `CC1CCN(C(=S)c2ccc(-c3ccc(Cl)cc3Cl)o2)CC1`, the Potency is 50.1 µM (active). `c1ccc(COc2nsnc2N2CCOCC2)cc1`: the Potency is 28.2 µM (active).

For the molecule `CCCCC(CC)CNCc1cccn1CCN1CCOCC1` (stereo unspecified), the largest response in the series, negative = inhibition is -12.1% (inactive). In the case of `Cc1ccc2c(=O)cc(C(=O)NCCc3ccc(S(N)(=O)=O)cc3)oc2c1C`, the largest response in the series, negative = inhibition was 15.4% (inactive). As to `CSc1cccc(NC(=O)CN2C(=O)COc3ccc(S(=O)(=O)N4CCOCC4)cc32)c1`, the largest response in the series, negative = inhibition was 10.2% (inactive). With `N#CCC(=O)NC1CCC(CC2CCC(NC(=O)CC#N)CC2)CC1` (stereo unspecified), the largest response in the series, negative = inhibition was -5.45% (inactive).

Consider `O=C(CSc1nc2ccccc2o1)N/N=C/c1ccccc1C(=O)O`, for which the Potency is 44.7 µM (active).

Turning to `COC(=O)C1=CN(Cc2ccc(OC)cc2)C=C(C(=O)OC)C1c1ccc(O)c(OC)c1`, the largest response in the series, negative = inhibition is -3.15% (inactive). Regarding `Cc1cc(C2=NNC(=Nc3ccc(S(=O)(=O)N4CCOCC4)cc3)SC2)c(C)n1CC1CCCO1` (stereo unspecified), the Potency is 22.4 µM (active).

As for `Cc1ccc(Cn2c(C)nc3c(c2=O)c2nc4ccccc4nc2n3Cc2ccco2)cc1`, the largest response in the series, negative = inhibition was 18.1% (inactive). As for `C=CCn1c(C23CC4CC(CC(C4)C2)C3)n[nH]c1=S`, the largest response in the series, negative = inhibition was 14.6% (inactive). Take `O=C(c1ccco1)N1CCN(C(=O)c2cc(-c3ccccc3F)no2)CC1`: the largest response in the series, negative = inhibition was 1.68% (inactive). Same read-out and setting: as for `Cc1cc([N+](=O)[O-])ccc1NC(=O)c1ccc(NC(=O)C(C)C)cc1`, the figure is 6.44% (inactive).

As for `COc1ccc(/C(O)=C2/C(=O)C(=O)N(CCCN(C)C)C2c2ccccc2)cc1OC` (stereo unspecified), the largest response in the series, negative = inhibition is 6.96% (inactive).

Consider `CN1CCN(CCCCOc2ccccc2-c2ccccc2)CC1`, for which the Potency was 56.2 µM (active). In the case of `Cc1cc(SCC(=O)c2ccccc2)nc(SCC(=O)c2ccccc2)n1`, the largest response in the series, negative = inhibition is 11.4% (inactive).

For the molecule `O=C(Nc1ccc(S(=O)(=O)Nc2nccs2)cc1)c1cccc(S(=O)(=O)N2CCOCC2)c1`, the largest response in the series, negative = inhibition is 10% (inactive). In the case of `CCOC(=O)c1ccc(N2C(=O)CC(N(C)Cc3ccccc3)C2=O)cc1` (stereo unspecified), the largest response in the series, negative = inhibition is 16.2% (inactive). Same read-out and setting: for `CCC(C(=O)NCCC(C)C)N(Cc1ccccc1Cl)C(=O)c1snc(C(N)=O)c1N` (stereo unspecified) the value was 7.3% (inactive). With `NS(=O)(=O)c1ccc(CCNS(=O)(=O)c2cccc3cccnc23)cc1`, the largest response in the series, negative = inhibition was 2.24% (inactive).

On to `CCCCn1c(-c2cccc(C)c2)nc2cc3[nH]c(=O)c(C(C)C)nc3cc21`, for which the largest response in the series, negative = inhibition is -18.3% (inactive). On to `Brc1ccccc1/C=N/Nc1nc2ccccc2o1`, for which the largest response in the series, negative = inhibition was -1.43% (inactive). Turning to `COc1ccccc1-n1c(=S)[nH]c2c(sc(=S)n2-c2ccc(C)cc2C)c1=O`, the Potency was 50.1 µM (active). Take `O=C(Cn1c[n+](CC(=O)c2ccc([N+](=O)[O-])cc2)cn1)c1ccc([N+](=O)[O-])cc1`: the Potency was 56.2 µM (active) and 44.7 µM (active). As for `O=C(/C=C/c1cccc(F)c1)NC1CC1`, the largest response in the series, negative = inhibition was 29.9% (inactive). As for `COc1ccc(CN2CCC(=O)c3ccccc3S2(=O)=O)cc1`, the largest response in the series, negative = inhibition is -5.49% (inactive). On to `C=CCc1c(C)nc2cc(-c3ccccc3)[nH]n2c1=O`, for which the largest response in the series, negative = inhibition is 7.41% (inactive). As to `COc1ccc2[nH]c(=S)cc(C)c2c1`, the Potency was 39.8 µM (active).

Regarding `Cn1c(Cc2cccs2)nnc1SCC(=O)Nc1ccccc1`, the largest response in the series, negative = inhibition is 11.4% (inactive). For `O=C(CN1CCN(S(=O)(=O)c2ccc(Cl)s2)CC1)NCc1ccc(Cl)cc1`, the Potency is 56.2 µM (active). With `C=CCn1c(SCC(=O)NCC2CCCO2)nc2sc(C)c(C)c2c1=O` (stereo unspecified), the largest response in the series, negative = inhibition is 13.7% (inactive). Same read-out and setting: as for `CS(=O)(=O)Nc1cccc(C2=NN(C(=O)c3cccc(F)c3)C(c3cccs3)C2)c1` (stereo unspecified), the figure is 4.93% (inactive). Regarding `O=S(=O)(c1ccc(F)cc1)N1CCN=C1SCc1cccc(F)c1`, the largest response in the series, negative = inhibition was 5.65% (inactive). Consider `O=c1[nH]c(-c2cccs2)nc2ccccc12`, for which the largest response in the series, negative = inhibition is -0.0388% (inactive). In the case of `COc1ccc(CCN2C(=O)CC(N3CCC(C(N)=O)CC3)C2=O)cc1OC` (stereo unspecified), the Potency is 50.1 µM (active). Regarding `CCCN1CCN(C(=O)CCCNC(=O)c2ccc(Cl)cc2)CC1`, the largest response in the series, negative = inhibition was 8.54% (inactive). As for `O=C(N/N=C/c1ccco1)c1ccc(C(=O)N/N=C/c2ccco2)o1`, the largest response in the series, negative = inhibition was 22% (inactive). For the molecule `CCOC(=O)c1ccccc1N1C(=O)C2Sc3[nH]c(=O)sc3C(/C=C/c3ccccc3)C2C1=O` (stereo unspecified), the Potency is 12.6 µM (active).

Regarding `CNc1nnc(-c2ccco2)s1`, the largest response in the series, negative = inhibition was 5.68% (inactive). For the molecule `Cc1c(-c2cccc(Cl)c2)nc2ccccc2c1C(=O)OCC(=O)N(C)C1CCS(=O)(=O)C1` (stereo unspecified), the largest response in the series, negative = inhibition is 1.32% (inactive). For the molecule `COc1ccc(/C=C2\SC(=S)N(CCC(=O)Nc3ccccn3)C2=O)cc1OC`, the largest response in the series, negative = inhibition is 11% (inactive).

Consider `O=C(Cc1c(Cl)cccc1Cl)NC1CC1`, for which the largest response in the series, negative = inhibition was 11.4% (inactive).

With `Cc1cc(F)ccc1N1CCC(N2CCN(C)C(CCO)C2)CC1` (stereo unspecified), the largest response in the series, negative = inhibition was 6.62% (inactive). Turning to `C[C@H](NC(=O)OC(C)(C)C)c1nnc(SCC(=O)Nc2ccc(Br)cc2)o1`, the largest response in the series, negative = inhibition is 20% (inactive).

In the case of `C/C(CC(=O)NC(C)c1ccccc1)=N\NC(N)=S` (stereo unspecified), the Potency is 79.4 µM (active). For the molecule `C/C(=N\Nc1ncc(Cl)cc1Cl)c1cccs1`, the Potency was 39.8 µM (active). Consider `COc1cccc(CNC(=O)C2CCCN(S(=O)(=O)N3CC(C)CC(C)C3)C2)c1` (stereo unspecified), for which the largest response in the series, negative = inhibition is 6.86% (inactive).

For the molecule `O=C(/C=C/c1ccc(Cl)cc1)NCCCn1ccnc1`, the largest response in the series, negative = inhibition was -28% (inactive). On to `Cn1c(SCC(=O)N2CCCC2)nnc1-c1cccs1`, for which the largest response in the series, negative = inhibition was 5.11% (inactive). Take `CC1=C(C(=O)NC2CC(C)(C)Cc3c2cnn3-c2ccc(C)cc2)OCCO1` (stereo unspecified): the largest response in the series, negative = inhibition was 15.5% (inactive). With `CCOC(=O)C1CCCN(S(=O)(=O)c2ccc(-n3cnnn3)c(C)c2)C1` (stereo unspecified), the largest response in the series, negative = inhibition was 13.1% (inactive). Still for that read-out and setting: for `Cc1ccc(NC(=O)c2cc(-c3ccccc3O)n[nH]2)cc1C` the value was 13.9% (inactive). Turning to `CC(NC(=O)COc1ccc(-c2ccccc2)cc1)C1CCCO1` (stereo unspecified), the largest response in the series, negative = inhibition is -4.17% (inactive).
